# Measurements from PubChem BioAssay (NCI).
# This is part of a sample that, as a whole, favours compounds with a hit. Of some 83,000 tested, about 20% had one in any assay.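 For each line, cells grew in 96-well plates with the test compound present at a single concentration for 48 hours.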 The source made the active and inactive calls. Rule for the calls: active = growth percent below 10; inactive = the rest.
# Test system: HL-60(TB) leukemia
# Test: NCI-60 one-dose screen, 48 h (100 = growth as untreated, 0 = no growth, -100 = all killed)
# Conditions: 10 µM unless noted
row,SMILES,growth
1,NC(CCCC(N)C(=O)c1ccccc1)C(=O)O (stereo unspecified),94.3% (inactive)
2,NCc1cn2cc(Cl)sc2n1,129% (inactive)
3,Cc1ccc2c(c1)ncn2-c1ncnc2c1CC(C)c1ccccc1N2C (stereo unspecified),-36.2% (active)
4,C=C(C)[C@@H]1CC[C@]2(C(=O)N3CCCNCC3)CC[C@]3(C)[C@H](CC[C@@H]4[C@@]5(C)CCC(=O)C(C)(C)[C@@H]5CC[C@]43C)[C@@H]12,67.4% (inactive)
5,COc1cc(NC(=O)c2cc3ccccc3cc2O)c(OC)cc1Cl,-29.2% (active)
6,CCCCCCCC(=O)SCC/C=C/[C@@H]1CC(=O)NCc2cccc(n2)CN(Cc2ccc3ccccc3c2)CC(=O)N[C@@H](C(C)C)C(=O)O1,11% (inactive)
7,CC(C)[C@@]12C[C@@H](OC(=O)[C@H]3CO3)[C@@](C)(O1)[C@@H]1CC[C@@H](C)[C@H]1[C@@H]2OC(=O)/C=C/c1ccccc1,67% (inactive)
8,O=C(CSc1nnc(-c2cc(-c3ccccc3)nc3ccccc23)o1)c1ccc(Br)cc1,99.4% (inactive)
9,O=C(CCCC(=O)Nc1ccc(Cn2nnc3cc(Cl)c(Cl)cc32)cc1)Nc1ccc(CN2N=NC3C=C(Cl)C(Cl)=CC32)cc1 (stereo unspecified),89.7% (inactive)
10,Cc1cccc(NC(=O)[C@@H]2c3ccccc3C(=O)N(c3ccc(Cl)cc3)[C@H]2c2ccc(Cl)cc2)n1,36.2% (inactive)
11,CCCCCSc1ccc2nc(NC(=O)OCC)sc2c1,4.55% (active)
12,CNc1ccc(Br)c2c1C(=O)c1ccccc1C2=O,97.1% (inactive)
13,Cc1cc(=O)oc2cc(OCc3nn4c(Nc5nc6ccccc6s5)c(-c5ccccc5)nc4s3)ccc12,93.1% (inactive)
14,O=C1CCc2c(sc3[nH]c(=S)n(-c4cc(C(F)(F)F)cc(C(F)(F)F)c4)c(=O)c23)C1,-14.2% (active)
15,CCCCCCCC/C=C\CCCCCCCCOc1cccc(CC(=O)NCC[N+]2(C)CCCCC2)c1,28% (inactive)
16,CN(C)c1ncnc2c1ncn2C1CCCCO1 (stereo unspecified),96.3% (inactive)
17,C=C(OC(C)=O)c1ccccc1,72.9% (inactive)
18,COc1ccc(/C=C/c2nc(N3CCOCC3)c3nc(Cl)c(Cl)cc3n2)cc1OC,91.9% (inactive)

row,SMILES,growth
1,OC(c1cc2c(Cl)cc(Cl)cc2c2cc(C(F)(F)F)ccc12)C1CCCCN1 (stereo unspecified),-39.1% (active)
2,O=C1NC(=O)C(c2cnc3ccccn23)=C1c1cn2c3c(cc(F)cc13)CN(C(=O)N1CCCCC1)CC2,48.1% (inactive)
3,COc1ccc(-c2cc(-c3nnc(SCC(=O)Nc4ccc(/C(C)=N\O)cc4)n3-c3ccccc3)c3cc(OC)ccc3n2)cc1,31.8% (inactive)
4,CC(=O)OC1Oc2ccccc2-c2oc3nc(=N)n(C)c-3cc21 (stereo unspecified),94.4% (inactive)
5,CCCCn1c(C)nc2cc(Nc3nc(N4CCCCC4)nc4nc[nH]c34)ccc21,78.4% (inactive)
6,O=C1N(Cc2ccccc2Cl)c2ccccc2C12NN=C(c1ccccc1)S2 (stereo unspecified),58.5% (inactive)
7,COc1cc(-c2nc(C(=O)NCC(=O)NO)nn2-c2ccc(Cl)cc2)cc(OC)c1OC,97.4% (inactive)
8,c1ccc(-n2nnnc2-c2cccc3ccccc23)cc1,-21.8% (active)
9,COc1ccc2c(c1)C(=O)c1c-2c(=O)n(CCCN(C)C)c2cc(OC)c(OC)cc12,74.8% (inactive)
10,CCN(CC)CCOC(=O)Nc1ccccc1Cl,102% (inactive)
11,CCO/C=N/C1=C(C#N)C(c2ccc(OC)cc2)c2c(c3ccccc3n(C)c2=O)O1 (stereo unspecified),102% (inactive)
12,COC(=O)N/N=C/c1c[n+]([O-])c2ccccc2[n+]1[O-],97.2% (inactive)
13,CC12CCC3C4(C)COC(c5ccccc5Cl)OC4CCC3(C)C1CC(C1=CCOC1=O)O2 (stereo unspecified),26.2% (inactive)
14,COc1ccc(NC(=O)CSc2nc(-c3ccc(OC)c(OC)c3)cc(-c3cc(OC)c(OC)c(OC)c3)n2)cc1,115% (inactive)
15,O=S(=O)(Nc1ccc(-n2cnc3cc(-c4ccc(O)cc4)ccc32)cc1)c1ccccc1,79% (inactive)
16,O=C(O)c1ccc(NC(=O)c2ccc(-c3cccc([N+](=O)[O-])c3)o2)cc1,105% (inactive)
17,COc1cc(C2C=C(c3ccc(C)cc3)Nc3nc(SC)[nH]c(=O)c32)ccc1Oc1ccnc2cc(Cl)ccc12 (stereo unspecified),104% (inactive)
18,CCOc1cc(C(C)(C)C)ccc1C1=N[C@H](c2ccc(Cl)cc2)[C@H](c2ccc(Cl)cc2)N1C(=O)N1CCN(CC#Cc2cccc3c2CN([C@@H]2CCC(=O)NC2=O)C3=O)CC1,-20.9% (active)
